Results filed as inconclusive are left out. Active and inactive are the calls of the source. Unless noted, the call rests on the fitted dose curve; in most records, active means well fitted curve in the direction sought with a large enough effect; inconclusive means small, poorly fitted or top-dose-only effect, or another doubt; inactive means no such curve, though single readings can be large; an effect the other way counts as inactive or inconclusive.
How the values were obtained:
[1] = qHTS for Inhibitors of Cell Surface uPA Generation: Validation Assay (AID 493164);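 further: RAW 264.7 macrophage cells exposed to compound for 18 h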
How it was run: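 Compounds are titrated over seven points (2.45 nM–38.3 uM final) onto pre-plated RAW 264.7 cells and incubated for 18 h. Retained intracellular ATP, measured with ATP-Lite, indicates blocked lethal factor entry.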

[2] = Validation screen for small molecules that induce DNA re-replication in SW480 colon adenocarcinoma cells (AID 504364)
How it was run: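 Read-out: total Hoechst intensity of nuclei by fluorescence scanning imager; hits raise the fraction of nuclei with elevated DNA content. Cells received compound for 48 hr at 37 C before a 40 min stain.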

[3] = target: Peptidyl-prolyl cis-trans isomerase NIMA-interacting 1 (Homo sapiens) (UniProt Q13526); experiment: qHTS Validation Assay to Find Inhibitors of Pin1 (AID 504536; active means well fitted inhibition curve with a large enough effect in the polarisation, with a control signal flat, not every such curve was filed as active; the % refers to the polarisation)
Sequence of Peptidyl-prolyl cis-trans isomerase NIMA-interacting 1 (Homo sapiens) (Q13526 whole entry, looked up): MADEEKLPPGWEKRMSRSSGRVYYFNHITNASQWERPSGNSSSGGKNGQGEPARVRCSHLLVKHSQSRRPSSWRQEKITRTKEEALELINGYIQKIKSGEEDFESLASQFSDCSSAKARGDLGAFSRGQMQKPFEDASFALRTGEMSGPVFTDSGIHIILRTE
How it was run: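 Fluorescence polarization competition: compounds (titration) displace HiFluor-488-labeled Pin1-1b peptide from Pin1 (0.3 uM final) in pH 7.5 HEPES buffer with DTT, 10 min at room temperature; %Activity normalized to no-enzyme wells, curves fitted.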

[4] = target: Phosphoglycerate kinase, glycosomal (Trypanosoma brucei brucei) (UniProt P07378); experiment: qHTS Validation Assay to Find Inhibitors of Phosphoglycerate Kinase (AID 504547)
Sequence of Phosphoglycerate kinase, glycosomal (Trypanosoma brucei brucei) (P07378 whole entry, looked up): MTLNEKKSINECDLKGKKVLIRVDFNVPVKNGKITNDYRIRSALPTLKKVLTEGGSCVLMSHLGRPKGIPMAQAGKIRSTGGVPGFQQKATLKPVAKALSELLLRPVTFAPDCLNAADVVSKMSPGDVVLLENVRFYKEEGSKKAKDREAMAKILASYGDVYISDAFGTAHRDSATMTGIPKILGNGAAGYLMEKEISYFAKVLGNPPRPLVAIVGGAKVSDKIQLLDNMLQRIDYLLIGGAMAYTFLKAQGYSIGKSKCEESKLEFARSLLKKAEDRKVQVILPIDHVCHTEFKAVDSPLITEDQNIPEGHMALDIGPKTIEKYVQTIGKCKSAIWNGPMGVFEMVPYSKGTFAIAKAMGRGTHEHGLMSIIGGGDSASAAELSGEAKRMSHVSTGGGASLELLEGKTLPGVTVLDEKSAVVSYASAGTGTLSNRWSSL
How it was run: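 Luminescence end-point (Kinase-Glo Plus, 10 min) after a 60 min room-temperature coupled reaction. GAPDH at 100nM final supplies 1,3-BPG to PGK. Buffer: 100mM TEA pH 7.6, 5mM MgCl2, 0.01% Tween-20. Wells lacking PGK served as controls.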

[5] = target: phosphoglycerate mutase (Leishmania major) (UniProt Q4Q090); experiment: qHTS Validation Assay to Find Inhibitors of Phosphoglycerate Mutase (AID 504548);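 further: end-point luminescence from Kinase-GloPlus after the PGAM reaction; series mostly up to about 58 µM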
How it was run: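 L. major PGAM (1.25nM final) was added to substrate buffer and pinned compound, incubated 45 minutes at room temperature, then Kinase-GloPlus added; luminescence read after 10 minutes. Buffer: 100 mM TEA pH 7.6, 5 mM MgCl2, 0.01% Tween-20.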

[6] = target: Ubiquitin carboxyl-terminal hydrolase 1 (Homo sapiens) (UniProt O94782); experiment: Inhibitors of USP1/UAF1: Pilot qHTS (AID 504865);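 further: rhodamine fluorescence freed from ubiquitin-rhodamine substrate followed over time; top concentration of the series differs between compounds; nearly all actives have a fitted effect of over 35% in size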
Sequence of Ubiquitin carboxyl-terminal hydrolase 1 (Homo sapiens) (O94782 whole entry, looked up): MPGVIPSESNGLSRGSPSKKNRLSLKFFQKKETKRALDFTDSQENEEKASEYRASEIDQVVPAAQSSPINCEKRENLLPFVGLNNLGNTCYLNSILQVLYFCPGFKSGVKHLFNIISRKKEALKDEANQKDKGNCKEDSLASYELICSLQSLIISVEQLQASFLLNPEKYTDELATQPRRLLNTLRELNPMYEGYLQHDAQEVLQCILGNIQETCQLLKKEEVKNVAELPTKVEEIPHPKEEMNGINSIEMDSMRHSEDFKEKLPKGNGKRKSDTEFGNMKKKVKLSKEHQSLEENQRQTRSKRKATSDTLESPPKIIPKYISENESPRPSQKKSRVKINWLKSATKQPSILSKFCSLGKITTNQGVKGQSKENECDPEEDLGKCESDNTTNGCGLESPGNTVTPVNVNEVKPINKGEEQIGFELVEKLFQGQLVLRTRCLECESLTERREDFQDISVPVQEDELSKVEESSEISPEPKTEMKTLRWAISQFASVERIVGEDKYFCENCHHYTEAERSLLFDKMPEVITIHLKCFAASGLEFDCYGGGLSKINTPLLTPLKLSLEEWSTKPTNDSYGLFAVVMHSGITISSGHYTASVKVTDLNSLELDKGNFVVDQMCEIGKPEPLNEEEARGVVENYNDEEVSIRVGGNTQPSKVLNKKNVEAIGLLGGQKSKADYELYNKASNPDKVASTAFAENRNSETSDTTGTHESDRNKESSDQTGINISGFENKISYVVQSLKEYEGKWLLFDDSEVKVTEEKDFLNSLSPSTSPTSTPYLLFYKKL
How it was run: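 Enzyme-free wells gave the negative control, while test wells held 1nM USP1/UAF1 preincubated with compound for 15 min at room temperature. Ub-Rho at 150nM final started the reaction, and fluorescence at 480/540 nm was recorded kinetically.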

[7] = target: Voltage-gated inwardly rectifying potassium channel KCNH2 (Homo sapiens) (UniProt Q12809); experiment: qHTS Assay for Small Molecule Inhibitors of the Human hERG Channel Activity (AID 588834);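 further: potency means the concentration at half of the fitted maximal effect; lower thallium flux fluorescence means stronger hERG block; nearly all actives have a fitted effect of over 50% in size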
How it was run: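 Homogeneous FluxOR thallium flux assay using hERG-expressing U2OS cells (BacMam). Compound treatment about 10 minutes preceded stimulation; reduced fluorescence taken as channel block.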

[8] = target: Glutaminase kidney isoform, mitochondrial (Homo sapiens) (UniProt O94925); experiment: qHTS for Inhibitors of Glutaminase (GLS): LOPAC Validation (AID 624146);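 further: glutamate product detected by oxidase and peroxidase coupled Amplex red fluorescence gain; series mostly up to about 46 µM; nearly all actives have a fitted effect of over 60% in size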
Sequence of Glutaminase kidney isoform, mitochondrial (Homo sapiens) (O94925 whole entry, looked up, canonical isoform): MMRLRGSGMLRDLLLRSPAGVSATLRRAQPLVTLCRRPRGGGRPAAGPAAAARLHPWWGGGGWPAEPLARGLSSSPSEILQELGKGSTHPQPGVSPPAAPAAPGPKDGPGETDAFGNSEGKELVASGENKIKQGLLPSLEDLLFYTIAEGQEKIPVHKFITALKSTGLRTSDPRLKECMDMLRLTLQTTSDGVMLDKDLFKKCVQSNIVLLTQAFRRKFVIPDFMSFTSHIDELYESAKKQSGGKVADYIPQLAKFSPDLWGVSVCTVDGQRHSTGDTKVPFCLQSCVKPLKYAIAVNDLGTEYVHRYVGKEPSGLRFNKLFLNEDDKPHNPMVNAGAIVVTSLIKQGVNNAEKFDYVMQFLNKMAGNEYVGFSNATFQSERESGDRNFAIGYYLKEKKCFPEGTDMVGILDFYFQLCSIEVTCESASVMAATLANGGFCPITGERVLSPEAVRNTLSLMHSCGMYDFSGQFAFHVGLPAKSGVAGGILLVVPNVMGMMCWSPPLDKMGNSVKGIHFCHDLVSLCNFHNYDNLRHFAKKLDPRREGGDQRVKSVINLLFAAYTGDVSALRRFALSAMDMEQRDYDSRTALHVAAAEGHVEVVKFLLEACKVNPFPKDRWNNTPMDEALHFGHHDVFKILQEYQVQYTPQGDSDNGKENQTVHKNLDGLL
How it was run: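 Compounds were pin-transferred onto hKGA, after which L-glutamine (1 mM solution) and a detection mix of glutamate oxidase, HRP and Amplex Red were added. Initial and 30 min RT fluorescence reads were collected.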

[9] = qHTS of Trypanosoma Brucei Inhibitors: LOPAC Validation (AID 624147)
How it was run: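 Activity of T. brucei pyruvate kinase was followed by Kinase-Glo Plus luminescence after the enzyme reacted 45 min at room temperature with 130 uM ADP (final) and substrate. Test compounds were added before ADP at multiple concentrations.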

[10] = target: Glucagon-like peptide 1 receptor (Homo sapiens) (UniProt P43220); experiment: qHTS of GLP-1 Receptor Agonists: LOPAC Validation (AID 624148);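 further: luminescence from a luciferase reporter switched on by cAMP; higher luminescence signal means agonism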
How it was run: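 Agonism scored as increased luciferase luminescence driven by cAMP in HEK293 clones carrying GLP-1R. Cells settled 12 hours, received compound for 4-6 hr at 37 deg C, 5% CO2, and were read after 12 min detection reagent at RT.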

[11] = qHTS of Nrf2 Activators: LOPAC Validation (AID 624149)
How it was run: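 AREc32_Fluc cells, 1000/well, OPTI-MEM + 5% FBS, o/n 37 deg C 5% CO2; compound pin-transfer, 24 hr 37 deg C; Steady-Glo 30 min RT, luminescence read.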

[12] = HTS Assay for Allosteric Antagonists of the Human D2 Dopamine Receptor: Hit Validation in HTRF (AID 624455)
How it was run: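 HTRF read-out; cells stably expressing D1 receptor; hits scored for inhibition of D1-mediated response. Primary screen: calcium flux, force-coupled inducible Hek293 Trex D2 line, antagonism vs EC80 dopamine.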

[13] = target: Hexokinase-4 (Homo sapiens) + Glucokinase regulatory protein (Homo sapiens) (UniProt P35557+Q14397); experiment: qHTS assay for inhibitors of recombinant human GCK-GKRP interaction: HTRF assay (AID 743207)
Sequence of Hexokinase-4 (Homo sapiens) + Glucokinase regulatory protein (Homo sapiens) (P35557 whole entry, looked up): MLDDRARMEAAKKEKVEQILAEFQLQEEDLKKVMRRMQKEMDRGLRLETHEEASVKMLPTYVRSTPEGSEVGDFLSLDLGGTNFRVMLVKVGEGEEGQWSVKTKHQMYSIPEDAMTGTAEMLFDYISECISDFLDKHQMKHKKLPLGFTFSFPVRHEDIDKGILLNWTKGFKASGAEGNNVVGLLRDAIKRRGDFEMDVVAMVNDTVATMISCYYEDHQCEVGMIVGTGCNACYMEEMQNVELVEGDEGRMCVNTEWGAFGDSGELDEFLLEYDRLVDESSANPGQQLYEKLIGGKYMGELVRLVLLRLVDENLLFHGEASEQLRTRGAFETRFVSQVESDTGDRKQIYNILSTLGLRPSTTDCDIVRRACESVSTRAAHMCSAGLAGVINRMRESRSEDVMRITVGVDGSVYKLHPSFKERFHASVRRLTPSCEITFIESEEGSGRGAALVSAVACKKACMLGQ
Sequence of Hexokinase-4 (Homo sapiens) + Glucokinase regulatory protein (Homo sapiens) (Q14397 whole entry, looked up): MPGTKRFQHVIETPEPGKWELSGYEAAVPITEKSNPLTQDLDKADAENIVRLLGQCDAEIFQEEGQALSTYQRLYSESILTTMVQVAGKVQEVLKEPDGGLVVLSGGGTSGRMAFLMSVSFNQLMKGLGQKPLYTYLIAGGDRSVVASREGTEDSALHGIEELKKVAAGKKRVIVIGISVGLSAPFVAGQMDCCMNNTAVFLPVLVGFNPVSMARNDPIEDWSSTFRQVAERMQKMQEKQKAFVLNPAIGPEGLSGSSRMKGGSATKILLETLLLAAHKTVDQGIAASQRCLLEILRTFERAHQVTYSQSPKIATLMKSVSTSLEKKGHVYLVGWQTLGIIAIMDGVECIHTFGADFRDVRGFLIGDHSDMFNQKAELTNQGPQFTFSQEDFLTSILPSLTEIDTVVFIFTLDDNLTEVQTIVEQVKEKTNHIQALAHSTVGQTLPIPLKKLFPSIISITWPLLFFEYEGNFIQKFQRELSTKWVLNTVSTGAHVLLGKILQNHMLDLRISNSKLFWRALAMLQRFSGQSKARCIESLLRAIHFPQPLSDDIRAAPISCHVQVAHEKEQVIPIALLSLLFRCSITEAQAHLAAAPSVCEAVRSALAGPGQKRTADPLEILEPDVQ
How it was run: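 Titration screening format: recombinant GST-GCK and FLAG-GKRP at 5 nM, S6P at 2 uM, labelled anti-tag antibodies, 60 min at RT, dual-wavelength HTRF readout.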

[14] = Natriuretic polypeptide receptor (hNpr1) antagonism - Pilot counterscreen GloSensor control cell line (AID 1347045; calls by dose curve; further: series mostly up to about 38 µM)
How it was run: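 HEK293 cGMP-sensor cells; 2% GloSensor reagent 2 h RT; LOPAC compounds in 1:5 titrations 30-50 min; 50 uM SNP 20 min; luminescence pre-read and post-read.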

[15] = target: Atrial natriuretic peptide receptor 1 (Homo sapiens) (UniProt P16066); experiment: Natriuretic polypeptide receptor (hNpr1) antagonism - Pilot screen (AID 1347049; calls by dose curve;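 further: HEK293 cells with hNpr1 and GloSensor cGMP luciferase stimulated by 0.1 nM hNppA; agonist-evoked cGMP luminescence read 20 min after hNppA addition; series mostly up to about 58 µM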)
Sequence of Atrial natriuretic peptide receptor 1 (Homo sapiens) (P16066 whole entry, looked up): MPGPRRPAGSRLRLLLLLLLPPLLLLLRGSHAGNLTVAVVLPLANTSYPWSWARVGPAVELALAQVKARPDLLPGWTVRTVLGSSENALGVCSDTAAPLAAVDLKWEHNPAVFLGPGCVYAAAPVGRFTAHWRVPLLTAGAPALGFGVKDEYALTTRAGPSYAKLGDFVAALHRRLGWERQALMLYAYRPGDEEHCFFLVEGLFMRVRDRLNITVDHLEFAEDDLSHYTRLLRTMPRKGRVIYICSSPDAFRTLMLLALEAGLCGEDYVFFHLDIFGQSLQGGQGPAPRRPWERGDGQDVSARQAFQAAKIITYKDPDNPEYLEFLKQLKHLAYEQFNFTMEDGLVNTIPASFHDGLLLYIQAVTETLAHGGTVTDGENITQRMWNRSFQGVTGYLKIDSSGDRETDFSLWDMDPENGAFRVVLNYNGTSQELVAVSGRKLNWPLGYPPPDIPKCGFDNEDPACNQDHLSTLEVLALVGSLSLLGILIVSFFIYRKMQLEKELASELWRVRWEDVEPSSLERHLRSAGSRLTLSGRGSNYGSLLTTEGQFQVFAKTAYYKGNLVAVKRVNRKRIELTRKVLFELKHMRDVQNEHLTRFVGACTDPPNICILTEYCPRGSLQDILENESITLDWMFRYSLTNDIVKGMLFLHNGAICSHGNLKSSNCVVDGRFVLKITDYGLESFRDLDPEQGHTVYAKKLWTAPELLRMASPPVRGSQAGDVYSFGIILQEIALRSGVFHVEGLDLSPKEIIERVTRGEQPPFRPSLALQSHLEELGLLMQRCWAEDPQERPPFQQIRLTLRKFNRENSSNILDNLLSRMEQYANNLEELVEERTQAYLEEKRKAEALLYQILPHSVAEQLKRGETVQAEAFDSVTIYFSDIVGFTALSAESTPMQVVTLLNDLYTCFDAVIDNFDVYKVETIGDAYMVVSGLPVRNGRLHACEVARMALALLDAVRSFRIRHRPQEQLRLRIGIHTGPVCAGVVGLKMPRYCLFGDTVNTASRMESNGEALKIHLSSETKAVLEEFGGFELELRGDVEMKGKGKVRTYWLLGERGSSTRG
How it was run: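 Receptor antagonism read as cGMP-dependent luminescence in hNpr1/pGS-40F HEK293 cells: pre-read after 30 min compound exposure, post-read 20 min after hNppA agonist at 0.1 nM final, all at room temperature, protected from light; A-71915 titration as control.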

[16] = target: Atrial natriuretic peptide receptor 2 (Homo sapiens) (UniProt P20594); experiment: Natriuretic polypeptide receptor (hNpr2) antagonism - Pilot subtype selectivity assay (AID 1347050; calls by dose curve)
How it was run: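 Antagonist mode: compounds (LOPAC1280, seven 1:5 dilutions) added 30 min before 1 nM hNppC stimulation of hNpr2-HEK293 cGMP-sensor cells; luminescence read before and 20 min after agonist at ambient temperature.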

[17] = target: Parathyroid hormone/parathyroid hormone-related peptide receptor (Homo sapiens) (UniProt Q03431); experiment: qHTS for PTHR1 Agonists: Optimization Screen against the NCGC LOPAC library (AID 1347079);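 further: GloSensor cAMP luminescence in HEK-293 GP2 cells expressing human PTHR1 with IBMX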
Sequence of Parathyroid hormone/parathyroid hormone-related peptide receptor (Homo sapiens) (Q03431 whole entry, looked up): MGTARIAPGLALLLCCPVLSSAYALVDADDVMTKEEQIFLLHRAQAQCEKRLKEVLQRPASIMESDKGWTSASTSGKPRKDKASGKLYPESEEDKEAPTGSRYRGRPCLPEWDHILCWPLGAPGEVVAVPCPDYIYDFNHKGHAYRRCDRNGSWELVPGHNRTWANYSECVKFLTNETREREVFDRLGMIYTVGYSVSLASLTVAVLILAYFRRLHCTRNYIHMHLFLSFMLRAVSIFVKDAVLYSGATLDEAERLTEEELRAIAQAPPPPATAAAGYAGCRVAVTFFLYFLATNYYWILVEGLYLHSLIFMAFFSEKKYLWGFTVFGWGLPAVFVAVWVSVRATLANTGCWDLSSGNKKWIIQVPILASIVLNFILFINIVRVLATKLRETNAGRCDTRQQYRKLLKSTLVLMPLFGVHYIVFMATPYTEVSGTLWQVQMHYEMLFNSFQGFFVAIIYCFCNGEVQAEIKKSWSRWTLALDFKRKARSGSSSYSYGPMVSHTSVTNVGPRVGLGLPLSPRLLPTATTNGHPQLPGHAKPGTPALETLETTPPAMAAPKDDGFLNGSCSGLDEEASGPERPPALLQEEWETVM
How it was run: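 Signal increase flags agonism. GP2 cells, derived from HEK-293, express human PTHR1 and a GloSensor cAMP construct.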

[18] = tested on: Zika virus NS2B-NS3 protease; experiment: Primary screen GU AMC qHTS for Zika virus inhibitors (AID 1347154); further: nearly all actives have a fitted effect of over 70% in size
How it was run: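 Fluorogenic AMC-substrate cleavage by noncovalent NS2B-NS3 protease complex (25 nM, pH 8.0 Tris buffer with Tween 20) followed for 15 minutes at room temperature (~20% conversion). Percent inhibition from ex340/em450 signal change, fitted by 4-parameter Hill equation.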

[19] = Validation qHTS assay for inhibitors of Activation Induced Cytidine Deaminase (AID): UDG Counterscreen signal (AID 1347427)
How it was run: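 Fluorescence at 560 nm excitation, 665 nm emission reports UDG signal after 250 mM NaOH (2x) addition and 30 min. Enzymes (AID 1 uM, UDG 2 U/mL, at 4/3x) preincubated 10 min with compound, then 4 h with 4x 250 nM DJC20/DJC23 substrate at room temperature.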

[20] = target: Single-stranded DNA cytosine deaminase (Homo sapiens) (UniProt Q9GZX7); experiment: Validation qHTS assay for inhibitors of Activation Induced Cytidine Deaminase (AID): AID signal (AID 1347429)
Sequence of Single-stranded DNA cytosine deaminase (Homo sapiens) (Q9GZX7 whole entry, looked up): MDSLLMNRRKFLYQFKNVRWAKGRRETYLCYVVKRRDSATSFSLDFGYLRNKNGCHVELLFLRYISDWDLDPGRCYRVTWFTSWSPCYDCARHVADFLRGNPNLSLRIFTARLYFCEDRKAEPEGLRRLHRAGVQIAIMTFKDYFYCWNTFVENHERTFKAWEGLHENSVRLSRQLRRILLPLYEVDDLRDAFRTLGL
How it was run: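 AID+UDG coupled FRET deamination; cpds up to 114 uM final; DJC20/DJC23 substrate, 4 hr RT; NaOH stop, 30 min RT; read Ex 540/Em 590.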

Measured: Potency

C1CCC(N=C(NC23CC4CC(CC(C4)C2)C3)N2CCOCC2)CC1
active: [7] 11.2 µM
inactive: all other assays above

— PubChem BioAssay (NCATS)
